Sampled rows, rich in hits. Any-hit rate of the full collection: about 19%.
ELG1 DNA repair: ELG1-dependent DNA repair inhibition; HEK293T ELG1-luciferase reporter, luminescence, 16 h; DNA damage induced by 5-fluorouridine; Potency, µM (top dose mostly 46.1 µM), hits mostly inhibitors; 330,000 compounds, 2.3% hits; note: nearly all actives have a fitted effect of over 55% in size
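In this reporter screen, reduction of luminescence relative to DMSO vehicle indicated activity. Compounds and 5-fluorouridine were added together to 2,000 cells per well, incubated for 16 hr at 37 °C, then developed with ONE-Glo.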
TDP1 cell noCPT: qHTS for Inhibitors of human tyrosyl-DNA phosphodiesterase 1 (TDP1): qHTS in cells in absence of CPT; DT40 Tdp1-/- hTDP1 cells, no CPT, ATP luminescence, 48 h; Potency, µM (series often up to 46.2 µM), usual class: inhibitors; 420,000 compounds, 15% hits; AID 686978, 2013; note: nearly all actives have a fitted effect of over 55% in size
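No-CPT arm: Tdp1-/-;hTDP1 DT40 cells (400/well) plus compounds, incubated ≥48 hr at 37 °C. Readout CellTiter-Glo luminescence.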
IL-1B inflam inh: inflammasome signaling inhibition, IL-1 beta readout. activity change, % at 57.5 µM. 360,000 compounds, 4.7% hits. AID 743279. THP-1 LPS/ATP IL-1B secretion, AlphaLISA, 16 h; hits give low values; in the data active = activity change below about -50%; inconclusive = mostly about -30% to -49%
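Secreted IL-1B measured by AlphaLISA bead assay after 16 h compound exposure of THP-1 cells; compounds (final up to 57.5 uM) added 1 h before LPS (250 ng/mL) and ATP (1.25 mM) stimulation; lower signal means less secretion.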
TDP1 cell CPT: DT40-hTDP1 cell growth loss with CPT | chicken DT40 Tdp1-/-;hTDP1 cells + 20 nM CPT, ATP luminescence, 48 h | 420,000 compounds, 12% hits | Potency, µM (highest dose often 46.2 µM), most hits filed as inhibitors; note: nearly all actives have a fitted effect of over 55% in size
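Chicken DT40 Tdp1-/- cells stably complemented with human TDP1 were seeded at 400 cells/well in medium containing 20 nM camptothecin, exposed to pin-transferred compounds, and grown at 37 °C for at least 48 hr. Viability was read as ATP luminescence.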
HT1080 IDH1KD tx: toxicity to HT-1080 IDH1 knockdown cells (counter line) | HT-1080 IDH1 knockdown viability, ATP luminescence, 48 h | Potency, µM (highest dose often 46.1 µM), most hits filed as cytotoxic | 360,000 compounds, 2% hits
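Luminescent ATP read-out (CellTiter-Glo, 10 min at room temperature) after 48 h compound exposure at 37 °C gave viability of IDH1-knockdown HT-1080 cells. Activity was normalised to DMSO and cell-free wells, then fitted as concentration-response curves.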
HT1080-NT tox: kills 2HG-producing HT-1080-NT fibrosarcoma cells. Potency, µM (highest dose often 46.1 µM), actives largely listed as cytotoxic. 360,000 compounds, 1.6% hits. HT-1080-NT fibrosarcoma viability, CellTiter-Glo ATP luminescence, 48 h. AID 686970;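 note: NT is the 2HG producing partner of a matched IDH1 knockdown line; nearly all actives have a fitted effect of over 55% in size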
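Luminescent CellTiter-Glo readout after 48 hours of compound exposure at 37 degrees C defined viability of HT-1080-NT cells. Activity was normalized to DMSO wells and cell-free media wells; concentration-response curves were fitted and assigned curve classes.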
Numbers stand for hits; – = inactive; ? = inconclusive; · = not tested or not shown; ! = not confirmed by another sample; [ ] = dose if it differs, or a comment. Unless noted, calls come from the whole dose curve; as a rule, active = well fitted curve in the direction sought with a large enough effect; inconclusive = small, poorly fitted or top-dose-only effect, or another doubt; inactive = no such curve, though single readings can be large; an effect the other way counts as inactive or inconclusive.

SMILES	ELG1 DNA repair	TDP1 cell noCPT	IL-1B inflam inh	TDP1 cell CPT	HT1080 IDH1KD tx	HT1080-NT tox
COc1ccc(-n2nc(C(=O)N(C)C)nc2-c2ccccc2)cc1	–	–	–	–	–	–
Cc1oc2c(CN3CCCCC3C)c(O)ccc2c(=O)c1-c1ccccc1 (stereo not given)	–	–	–	?	–	–
CCN(Cc1ccccc1)S(=O)(=O)c1ccc(F)c(C(=O)Nc2cc(C)ccc2OC)c1	·	?	·	25.9µM	·	·
COc1cc(/C=N/NC(=O)COc2ccc([N+](=O)[O-])cc2)ccc1OCC(=O)N1CCOCC1	–	16µM	–	–	–	–
O=C(NCCCO)C(=O)c1c(-c2ccccc2)cc2ccccn12	–	–	–	–	–	–
Cc1ccc(-c2cc(C(F)F)n3ncc(C(=O)NN4CCCCC4)c3n2)cc1	?	23µM	–	21µM	–	–
Cc1ccccc1-c1nc(CN2CCCC2c2ccc(F)cc2)c(C)o1 (stereo not given)	–	16µM	–	21µM	–	–
CCCC(=O)NCCc1nc2ccccc2n1Cc1c(F)cccc1Cl	·	14.6µM	·	20.6µM	·	·
O=C(CSc1nnc(-c2ccccc2F)o1)N1CCCC1	?	–	–	–	–	–
CCOC(=O)c1c(-c2ccc(C)o2)csc1NC(=S)NC(=O)N(C)C	?	?	–	?	12.6µM	10µM
Cc1cc2cccc(C)c2nc1SCC(=O)NCC1CCCO1 (stereo not given)	–	–	–	–	–	–
CC(C)(C)n1nnnc1C(c1ccc(C#N)cc1)N1CCCC2(CCCCC2)C1 (stereo not given)	–	23µM	?	21µM	–	–
O=C(NC1CCCC1)C(c1ccccn1)N(Cc1ccc(F)cc1)C(=O)c1csnn1 (stereo not given)	–	–	–	–	–	–
CN(Nc1cccc(Cl)c1)c1cccc(Cl)c1	·	?	–	?	?	–
CCOc1ccc(OCCCC(=O)Nc2cc(S(=O)(=O)N3CCOCC3)ccc2N2CCOCC2)cc1	·	–	–	?	–	–[9.24 µM]
CCOC(=O)c1cnc2c(C(F)(F)F)cccc2c1N1CCN(C)CC1	–	–	–	–	–	–
Cn1c(N)c(C(=O)COC(=O)c2ccnc3ccccc23)c(=O)n(C)c1=O	–	–	–	–	–	–
O=C(N/N=C/c1ccco1)c1cc(C2CC2)nc2ccccc12	–	·	·	·	·	·
O=C(NCc1ccc2c(c1)OCO2)C1CCN(S(=O)(=O)c2ccc(Br)s2)CC1	?	21µM	–	–	–	–
CC1CCC2(CC1)NC(=O)N(CC(=O)Nc1cccc(S(=O)(=O)N3CCCCC3)c1)C2=O (stereo not given)	–	23µM	–	?	–	–
O=C(C[C@@H]1C/C=C\C[C@@H](NC(=O)OCC2c3ccccc3-c3ccccc32)C(=O)OC[C@@H](Cc2ccccc2)NC1=O)NCCO	–	9.2µM	–	7.3µM	–	–
COc1cccc(N(CC(=O)N/N=C(\C)c2cccs2)S(C)(=O)=O)c1	–	–	–	–	–	–
Cc1ccc(NS(=O)(=O)c2cccc(C(=O)NCC(c3cccs3)N(C)C)c2)cc1 (stereo not given)	–	?	–	16µM	?	?
O=C1c2[nH]nc(-c3ccccc3O)c2C(c2cccc(Cl)c2)N1CC1CCCO1 (stereo not given)	?	18µM	–	?	?	–
O=S(=O)(c1ccccc1)N1CC2CC(Br)C(Br)CC21 (stereo not given)	·	–	–	–	–	–
CC1=CC2(C)C(C3C(C)=CC2(C)C(=O)C3(C)O)C(C)(O)C1=O (stereo not given)	·	?	–	–	–	–
c1ccc(Nc2nc(Nc3ccccc3)nc(-n3cccn3)n2)cc1	·	5µM	·	7.1µM	·	·
CC(=O)N1c2ccc(S(=O)(=O)N(C)Cc3ccccc3)cc2CC1C (stereo not given)	?	20.6µM	–	–	–	–
COc1ccc(-n2nnnc2C2c3ccccc3C(=O)N2C2CCN(Cc3ccccc3)CC2)cc1 (stereo not given)	·	16.4µM	–	?	–	–
